Data: PubChem BioAssay AID1159580 (chemical genetic matrix, 2015)
Values joined by “and” are separate entries in the source; they are usually repeats but may differ in a detail not shown here. Equal values may be shown once. About 2,000 (36%) of roughly 5,500 compounds were called active. Not shown: some 18% with an inconclusive outcome. No stated cut-off is given here; in the data, active means normalized growth mostly below about 0.91 (no sharp cut-off); inconclusive means no clear call, values can overlap the other calls; inactive means mostly above about 0.92. Some of the results follow.

Test: chemical genetic growth profiling, strain panel (AID 1159580);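 further: tested at 20 µM; growth read once vehicle control cultures reached saturation at 30 °C; 1 = growth at the plate median or of vehicle wells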
Settings: S. cerevisiae deletion strains, growth OD

Measured: normalized growth

CCN(CC)CCNc1ccc(CO)c2sc3ccccc3c(=O)c12
inactive: locus YAL013W, strain DEP1, stronger effect = lower value 1.01 | locus YAL021C, strain ccr4, stronger effect = lower value 0.994 | locus YAL026C, strain drs2, stronger effect = lower value 0.999 | locus YAL030W, strain snc1, stronger effect = lower value 1.01 | locus YBL061C, strain skt5, stronger effect = lower value 1 | locus YBR009C, strain hhf1, stronger effect = lower value 1.01 | locus YBR021W, strain FUR4, stronger effect = lower value 0.955 | locus YBR023C, strain chs3, stronger effect = lower value 1 | locus YBR171W, strain sec66, stronger effect = lower value 1.02 | locus YBR229C, strain ROT2, stronger effect = lower value 1 | locus YBR231C, strain swc5, stronger effect = lower value 1 | locus YBR279W, strain paf1, stronger effect = lower value 1 | locus YCL011C, strain gbp2, stronger effect = lower value 1 | locus YCL016C, strain dcc1, stronger effect = lower value 1 | locus YCL029C, strain bik1, stronger effect = lower value 1.01 | locus YCL069W, strain vba3, stronger effect = lower value 1.01 | locus YCR088W, strain abp1, stronger effect = lower value 1.01 | locus YDL005C, strain med2, stronger effect = lower value 1.01 | locus YDL035C, strain GPR1, stronger effect = lower value 0.992 | locus YDL040C, strain nat1, stronger effect = lower value 0.993 | locus YDL074C, strain BRE1, stronger effect = lower value 0.948 | locus YDL101C, strain DUN1, stronger effect = lower value 0.979 | locus YDL134C, strain PPH21, stronger effect = lower value 0.996 | locus YDL185W, strain tfp1, stronger effect = lower value 1 | locus YDL192W, strain arf1, stronger effect = lower value 1.01 | locus YDR001C, strain nth1, stronger effect = lower value 1.01 | locus YDR069C, strain doa4, stronger effect = lower value 1.01 | locus YDR101C, strain arx1, stronger effect = lower value 1 | locus YDR137W, strain rgp1, stronger effect = lower value 0.894 | locus YDR150W, strain NUM1, stronger effect = lower value 1 | locus YDR159W, strain sac3, stronger effect = lower value 1 | locus YDR162C, strain NBP2, stronger effect = lower value 0.969 | locus YDR195W, strain ref2 1.07 | locus YDR297W, strain sur2, stronger effect = lower value 1.01 | locus YDR318W, strain mcm21, stronger effect = lower value 1 | locus YDR334W, strain swr1, stronger effect = lower value 1 | locus YDR335W, strain msn5, stronger effect = lower value 1.02 | locus YDR388W, stronger effect = lower value 1.01 | locus YDR392W, strain spt3, stronger effect = lower value 0.999 | locus YDR502C, strain sam2, stronger effect = lower value 0.961 | locus YEL003W, strain gim4, stronger effect = lower value 1.01 | locus YEL037C, strain rad23, stronger effect = lower value 1.01 | locus YEL061C, strain CIN8 (second series), stronger effect = lower value 0.999 | locus YEL061C, strain CIN8, stronger effect = lower value 0.999 | locus YER015W, strain faa2, stronger effect = lower value 1 | locus YER016W, strain bim1, stronger effect = lower value 0.99 | locus YER110C, stronger effect = lower value 1.02 | locus YER111C, strain swi4, stronger effect = lower value 1 | locus YER155C, strain BEM2 (second series), stronger effect = lower value 0.972 | locus YER155C, strain BEM2, stronger effect = lower value 1.03 | locus YER167W, strain BCK2, stronger effect = lower value 1 | locus YFR010W, strain ubp6, stronger effect = lower value 0.999 | locus YGL078C, strain dbp3, stronger effect = lower value 1.01 | locus YGL086W, strain mad1, stronger effect = lower value 1 | locus YGL167C, strain pmr1, stronger effect = lower value 1.01 | locus YGL173C, strain kem1, stronger effect = lower value 1.01 | locus YGL227W, strain vid30, stronger effect = lower value 0.989 | locus YGL240W, strain doc1, stronger effect = lower value 1.01 | locus YGL248W, strain PDE1, stronger effect = lower value 1 | locus YGL253W, strain hxk2, stronger effect = lower value 1.01 | locus YGR078C, strain PAC10, stronger effect = lower value 0.975 | locus YGR135W, strain pre9, stronger effect = lower value 0.971 | locus YGR229C, strain SMI1, stronger effect = lower value 0.998 | locus YGR252W, strain gcn5, stronger effect = lower value 0.918 | locus YHR013C, strain ard1, stronger effect = lower value 1.01 | locus YHR027C, strain rpn1, stronger effect = lower value 1.01 | locus YHR030C, strain SLT2, stronger effect = lower value 1.01 | locus YHR079C, strain IRE1 (second series), stronger effect = lower value 1.01 | locus YHR079C, strain IRE1, stronger effect = lower value 1.01 | locus YHR094C, strain hxt1, stronger effect = lower value 1.02 | locus YHR129C, strain ARP1, stronger effect = lower value 0.995 | locus YHR142W, strain chs7, stronger effect = lower value 1.01 | locus YHR200W, strain rpn10, stronger effect = lower value 1.02 | locus YIL066C, strain RNR3, stronger effect = lower value 0.968 | locus YIL073C, strain SPO22, stronger effect = lower value 1.18 | locus YIL125W, strain kgd1, stronger effect = lower value 1.01 | locus YIR030C, strain dcg1, stronger effect = lower value 1.02 | locus YJL092W, strain hpr5, stronger effect = lower value 1 | locus YJL095W, strain BCK1 (second series), stronger effect = lower value 1.01 | locus YJL095W, strain BCK1, stronger effect = lower value 0.952 and 1.02 | locus YJL115W, strain asf1, stronger effect = lower value 1.03 | locus YJL129C, strain trk1, stronger effect = lower value 1 | locus YJL134W, strain LCB3, stronger effect = lower value 1 | locus YJL154C, strain vps35, stronger effect = lower value 1.01 | locus YJL164C, strain tpk1, stronger effect = lower value 1.01 | locus YJL166W, strain qcr8, stronger effect = lower value 1.02 | locus YJL168C, strain set2, stronger effect = lower value 1.02 | locus YJL187C, strain SWE1 (second series), stronger effect = lower value 0.986 | locus YJL187C, strain SWE1, stronger effect = lower value 1 | locus YJR043C, strain POL32, stronger effect = lower value 1 | locus YJR066W, strain TOR1, stronger effect = lower value 0.949
